The source of these data is PubChem BioAssay AID434990 (Southern Research Specialized Biocontainment Screening …, 2010).

The structures appear in SMILES notation. Active and inactive are the calls of the source.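 How the source made its calls: active means inhibition above 40% at one or more tested concentrations in the dose response counterscreen; inactive means inhibition below 40% at every dose tested.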

This assay is described as follows: nmpC-GFP reporter inhibition in S. Typhimurium, SAR follow-up, counter-screen for PhoP regulon inhibitor project, synthesized compounds, round 3 (AID 434990). Conditions: S. Typhimurium counter-screen GFP reporter fluorescence, 4 h; series mostly up to 150 µM. Background: A counterscreen serves to expose hits that act by an unwanted route or on another target.
As for `O=C(Nc1cccc(C(F)(F)F)c1)N1CCCN(Cc2ccccc2F)C1`, the outcome was inactive.

Take `Cc1ccccc1CNC(=S)Nc1ccncc1`: the call was inactive.

For the compound `O=C(Nc1ccc(Cl)cc1)N1CCCN(Cc2ccc(Br)cc2)C1`, the compound was called inactive.

As to `COc1ccccc1CNC(=S)Nc1ccncc1`, the result was inactive.

In the case of `Cc1ccc(NC(=O)N2CCCN(Cc3ccccc3F)C2)cc1`, the result was inactive.

With `S=C(NCCc1ccc(Cl)cc1)Nc1ccncc1`, the outcome was inactive.

For the compound `O=C(Nc1ccc(Cl)cc1)N1CCCN(Cc2ccccc2Br)C1`, the compound was called inactive.

In the case of `O=C1C2=C(Nc3ccccc3SC2c2cccc(I)c2)c2ccccc21` (centres undefined), the outcome was inactive.

For `O=C(Nc1ccc(I)cc1)N1CCCN(Cc2ccccc2F)C1`, the compound was called inactive.

For `O=C(Nc1cccc(F)c1)N1CCCN(Cc2ccccc2F)C1`, the call was inactive.

Take `N#Cc1ccccc1NC(=S)NCc1ccc(Cl)cc1`: the call was inactive.

Regarding `Cc1cccc(NC(=O)N2CCCN(Cc3ccccc3F)C2)c1`, the call was inactive.

Consider `O=C(Nc1cccc(I)c1)N1CCCN(Cc2ccccc2F)C1`, for which the compound was classed as inactive.

Consider `N#Cc1ccc(NC(=S)NCc2ccc(Cl)cc2)cc1`, for which the outcome was inactive.
